Laboratory results as given in PubChem BioAssay (Tox21).
“And” between values parts separate entries of the source, which are not always exact repeats. Equal entries are not always repeated. Results filed as inconclusive are left out. Where a call stands in place of a potency, no number is given. Values without a mark were called inactive. The source made the active and inactive calls. How the calls were made is not given here.

Experiment: qHTS assay to identify small molecule antagonists of the estrogen related receptor signaling pathway with the pleiotropic PPARgamma coactivator (PGC) from Tox21 10K library (AID 1224841); further: actives are mostly falling curves and most rising ones were filed inactive; nearly all actives have a fitted effect of over 50% in size
Conditions: PGC/ERR reporter cell line, ONE-Glo luciferase, 18 h; series mostly up to 92.4 µM; activity, negative = inhibition: at the top concentration
Text: U.S. Tox21 Program National Center for Advancing Translational Sciences [NCATS] NIH Chemical Genomics Center [NCGC] U.S. Environmental Protection Agency [EPA] National Institutes of Environmental Health Sciences [NIEHS] National Toxicology Program [NTP] U.S. Food and Drug Administration [FDA] Tox21 Assay Overview: Estrogen related receptors (ERRs), the first orphan nuclear receptors discovered, play an important role in the control of cellular energy metabolism. ERRs are required for high-energy production in response to the environmental challenges. The pleiotropic PPARgamma coactivator (PGC) is a major partner of ERR and a key regulator in energy homeostasis. Together they have been implicated in the etiology of metabolic disorders such as Type 2 diabetes and metabolic syndrome. ERR-alpha was also identified as an adverse marker for breast cancer progression; ERR-alpha-positive tumors have a poor prognosis. To screen and to identify environmental compounds that perturb the ERR and PGC/ERR signaling pathways could provide valuable information for potential therapeutic or preventive measures in the treatment of metabolic disease. For identifying PGC/ERR antagonists, PGC/ERR cell line (provided by NTP) has been used to screen Tox21 10K library.
Tox21 Assay Protocol Summary: The PGC/ERR cells were dispensed at 2,000 cells/5 ul/well in 1536-well white plates using a Multidrop dispenser. After the assay plates were incubated at a 37 C/5% CO2 incubator for 6 hours, 23 nL of compounds dissolved in DMSO, positive and negative controls or DMSO only was transferred to the assay plate by a pin tool. The plates were incubated at 37 C for 18 hours. 4 ul/well of One-Glo reagent was added into the assay plates using a Flying Reagent Dispenser. After 30-minute incubation at room temperature, the luminescence intensity in the plates was measured using a ViewLux plate reader.
Potency means the concentration at half of the fitted maximal effect.

Row | Structure (SMILES) | Potency | activity, negative = inhibition [%]
1 | O=Cc1ccc(CO)o1 | inactive | 
2 | CC(=O)OC(C)(C)C1CC=C(C)CC1 (stereo not given) | inactive | 
3 | CC(=O)OCc1ccc2c(c1)OCO2 | inactive | 
4 | N#CCC(=O)O | inactive | 
5 | O=C(O)Cc1c[nH]c2ccccc12 | inactive | 
6 | OB(O)O | inactive | 
7 | CCCCC(CC)COC(=O)c1ccc(C(=O)OCC(CC)CCCC)cc1 (stereo not given) | inactive | 
8 | COC(=O)OC | inactive | 
9 | CN=C(NC#N)NCCSCc1nc[nH]c1C | inactive | 
10 | C=CC(C)(C)C | inactive | 
11 | Nc1nc(N)c2nc(-c3ccccc3)c(N)nc2n1 | inactive | 
12 | Nc1cccc(C(F)(F)F)c1 | inactive | 
13 | CCCOCC(C)O (stereo not given) | inactive | 
14 | OCCOCCOCCOCCOCCO | inactive | 
15 | CC(COCC(C)OC(=O)c1ccccc1)OC(=O)c1ccccc1 (stereo not given) | inactive | 
16 | CC(=O)OCCC(C)C | inactive | 
17 | O=[N+]([O-])c1ccccc1C(F)(F)F | inactive | 
18 | O=C(c1ccccc1)c1ccc(O)c(O)c1O | inactive | 
19 | Cc1cc(C)cc(O)c1 | inactive | 
20 | C=C1C[C@]23C[C@@]1(O)CC[C@H]2[C@@]12C=C[C@H](O)[C@@](C)(C(=O)O1)[C@H]2[C@@H]3C(=O)O | inactive | 

Row | Structure (SMILES) | Potency | activity, negative = inhibition [%]
21 | OC[C@H]1O[C@@H](Oc2ccc(O)cc2)[C@H](O)[C@@H](O)[C@@H]1O | inactive | 
22 | C1CCCNCC1 | inactive | 
23 | COCN(COC)c1nc(N(COC)COC)nc(N(COC)COC)n1 | inactive | 
24 | CC(C)(CO)CO | inactive | 
25 | CS(=O)(=O)c1ccc(Cl)cc1 | inactive | 
26 | COc1ccccc1[N+](=O)[O-] | inactive | 
27 | O=C1OC(=O)c2c(Cl)c(Cl)c(Cl)c(Cl)c21 | inactive | 
28 | CCCCCCCCCCCCCC(=O)O | inactive | 
29 | COc1ccc2cc3[n+](cc2c1OC)CCc1cc2c(cc1-3)OCO2 | 3.88 µM (active) and 7.5 µM (active) | 
30 | c1cnc2c(c1)ccc1cccnc12 | 777 nM (active) and 969 nM (active) and 1.72 µM (active) | 
31 | CC(C=O)Cc1ccc(C(C)(C)C)cc1 (stereo not given) |  | -3.78
32 | CC(=O)Nc1ccc(CC(=O)O)cc1 | inactive | 
33 | COC(=O)/C=C\C(=O)OC | inactive | 
34 | Cc1cc(C)c(O)c(C)c1 | inactive | 
35 | C[n+]1ccn(CCO)c1 | inactive | 
36 | NC1CCCCC1N (stereo not given) | inactive | 
37 | O=[N+]([O-])c1cc(C(F)(F)F)ccc1Cl | inactive | 
38 | CCCCCCC(=O)O | inactive | 
39 | CC(CN1c2ccccc2Sc2ccccc21)N(C)C (stereo not given) | inactive | 
40 | COc1cc(NC(=O)CC(C)=O)c(OC)cc1Cl | 38.7 µM (active) | 
